Results published in PubChem BioAssay (NCATS).
Where “and” joins values, the source holds several entries; their conditions need not be identical. Identical values can stand only once. Results filed as inconclusive are left out. Where a call stands in place of a potency, no number is given. Calls of active or inactive are those of the source. Unless noted, calls come from the whole dose curve; as a rule, active = well fitted curve in the direction sought with a large enough effect; inconclusive = small, poorly fitted or top-dose-only effect, or another doubt; inactive = no such curve, though single readings can be large; an effect the other way counts as inactive or inconclusive.

Tests used:
[1] = Cell Viability - BJ (AID 421; calls by dose curve;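 note: potency is the fitted concentration of half-maximal effect; cells exposed to compound for 40 hours at 37 °C before readout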); conditions: BJ fibroblast viability, qHTS
How it was run: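 Cytotoxicity as drop in intracellular ATP (CellTiter-Glo, 20 min RT) after 40 hr compound exposure of BJ fibroblasts at 37 °C. Titrations scaled between DMSO and 100 uM tamoxifen, Hill-fitted for AC50.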

[2] = Cell Viability - Jurkat (AID 426;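 active = dose-dependent loss of cell ATP signal giving a full or clear fitted curve, ranked by lower potency value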;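 note: potency is the fitted concentration of half-maximal effect; cells exposed to compound for 40 hours at 37 °C before ATP read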); conditions: qHTS
How it was run: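 Jurkat (Clone E6-1) cells, 5000/well in complete medium, exposed to compounds for 40 hr at 37C; intracellular ATP measured by CellTiter-Glo luminescence after 20 min at room temperature. AC50 from Hill fits.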

[3] = Cell Viability - Hek293 (AID 427;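 active = compounds whose dose-response curve shows a full or clear partial loss of cell viability, called from curve shape rather than a numeric limit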;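 note: potency is the fitted concentration of half-maximal effect; cells exposed to compound for 40 hours at 37 °C before reading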); conditions: qHTS
How it was run: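 Luminescent ATP content (CellTiter-Glo, 20 min at room temperature) was measured after a 40 hr, 37 °C compound exposure of HEK293 cells. AC50 values came from Hill-equation fits of qHTS concentration-response data normalized to DMSO and 100 uM tamoxifen.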

[4] = Cell Viability - HepG2 (AID 433; calls by dose curve;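 note: potency is the fitted concentration of half-maximal effect; potency for ATP loss meaning cytotoxicity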); conditions: qHTS
How it was run: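 ATP luminescence (CellTiter-Glo) after 40 h compound exposure, 37 °C, HepG2, 1500 cells/well, complete medium. Normalized: DMSO = basal, 100 uM tamoxifen = 100% inhibition. AC50 via standard Hill equation.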

[5] = Cell Viability - SK-N-SH (AID 435; calls by dose curve; note: potency is the fitted concentration of half-maximal effect); conditions: SK-N-SH neuroblastoma cell viability qHTS
How it was run: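 CellTiter-Glo ATP luminescence, 20 min RT read; cells pre-plated 5 hr, compound 40 hr at 37 °C, 1500 cells/well, complete medium. Normalized DMSO = 0, 100 uM tamoxifen = 100% inhibition; Hill-fit AC50.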

[6] = Cell Viability - Renal Proximal Tubule (AID 545); conditions: renal proximal tubule cells viability; series mostly up to 91.7 µM; note: nearly all actives have a fitted effect of over 40% in size
How it was run: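 Rat kidney proximal tubule cells, freshly isolated; 1000 cells/well, 5 hr settle, compound 40 hr 37 °C. CellTiter-Glo 20 min RT, luminescence read. AC50 by standard Hill fit.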

[7] = Cellular Toxicity (caspase-3) HUV-EC-C (AID 656); conditions: HUV-EC-C cells, caspase-3 activation (apoptosis), vehicle = 0, 100 µM tamoxifen = 100%; series mostly up to 92.2 µM
How it was run: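 Luminescent caspase-3/7 activation (aminoluciferin substrate cleavage) in HUV-EC-C cells after 16 hr compound exposure, 37°C. Signal normalized to DMSO basal and 100 uM tamoxifen as 100%; AC50 from concentration-response fitted with the Hill equation.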

[8] = Cellular Toxicity (caspase-3) SHSY5Y (AID 657); conditions: SH-SY5Y caspase-3 activation, DMSO zero, 10 µM staurosporine = 100%; series mostly up to 91.7 µM
How it was run: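 Luminescent caspase-3/7 readout (aminoluciferin release) in SH-SY5Y cells after 16 h compound exposure in complete medium. Activity scaled between DMSO basal and 10 uM staurosporine as 100%; concentration-response fitted to Hill equation for AC50.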

[9] = Cellular Toxicity (caspase-3) MRC-5 (AID 659); conditions: MRC-5 cells, luminescence, normalized: DMSO 0%, 10 µM staurosporine 100%; series mostly up to 91.7 µM
How it was run: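 Luminescence from caspase-cleaved aminoluciferin substrate (Caspase-Glo 3/7, 1 hr RT) reports caspase 3/7 activity in MRC-5 lung fibroblasts after 16 hr compound exposure. Normalized to DMSO basal and 10 uM staurosporine as 100%; AC50 from Hill fits.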

[10] = MultiTox-Fluor Cytotoxicity Assay - LYMP1-002 - Live Cells (AID 955); conditions: LYMP1-002 lymphoblastoid live-cell protease fluorescence viability; series mostly up to 46.1 µM
How it was run: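 Human lymphoblastoid LYMP1-002 cells, 2500/well, treated 16 h at 37 C in complete medium. Live-cell protease activity via GF-AFC fluorescence (Ex/Em 405/510) after 60 min reagent incubation; AC50 from Hill fits.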

[11] = Cell Viability - LYMP1-003 - Assay at 24 hr (AID 963); conditions: LYMP1-003 lymphoblastoid cell viability; series mostly up to 92.2 µM
How it was run: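 Human lymphoblastoid LYMP1-003 cells, 2500/well, treated 24 h at 37 C in complete medium. Viability read as intracellular ATP by CellTiter-Glo luminescence after 30 min at room temperature; AC50 from Hill-equation fits of qHTS concentration-response.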

[12] = Cell Viability - LYMP2-009 (AID 968); conditions: LYMP2-009 lymphoblastoid cell viability; series mostly up to 92.2 µM; note: nearly all actives have a fitted effect of over 55% in size
[13] = Cell Viability - LYMP2-017 (AID 972); conditions: LYMP2-017 lymphoblastoid cell viability; series mostly up to 92.2 µM; note: nearly all actives have a fitted effect of over 55% in size
How it was run: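 LYMP2-017 human lymphoblastoid cells (2500/well) settled 5 hr at 37 C, then exposed to compound 24 hr at 37 C in complete medium. Viability taken as intracellular ATP by CellTiter-Glo luminescence after 30 min at RT; AC50 from Hill fits.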

[14] = Cell Viability - LYMP2-025 (AID 976); conditions: LYMP2-025 lymphoblastoid cell viability; series mostly up to 92.2 µM
How it was run: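 Human lymphoblastoid LYMP2-025 cells, 2500/well, exposed 24 h at 37 C in complete medium in 1536-well qHTS. Viability as cellular ATP by CellTiter-Glo luminescence; AC50 from Hill fits of concentration-response data.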

[15] = Cell Viability - LYMP2-016 (AID 984); conditions: LYMP2-016 lymphoblastoid cell viability, qHTS; series mostly up to 92.2 µM; note: nearly all actives have a fitted effect of over 55% in size
How it was run: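 qHTS, 1536-well: 2500 LYMP2-016 cells/well, 5 hr 37 C, compound added, 24 hr 37 C, CellTiter-Glo 30 min RT, luminescence. Tetraoctylammonium bromide positive control. AC50 via Hill fit.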

[16] = Cell Viability - LYMP2-024 (AID 988); conditions: LYMP2-024 lymphoblastoid cell viability; series mostly up to 92.2 µM; note: nearly all actives have a fitted effect of over 60% in size
How it was run: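 Human lymphoblastoid LYMP2-024 cells (2500/well) rested 5 hr, then treated with compound for 24 hr at 37 C in complete medium. Viability was measured as intracellular ATP by CellTiter-Glo luminescence. AC50 values came from Hill-equation fits.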

[17] = qHTS Assay for Identification of Small Molecule Inducers of Hypoxia Response (AID 2120; active = well fitted curve in the direction sought with a large enough effect in the signal ratio, with a control signal flat, not every such curve was filed as active; the % refers to the signal ratio); conditions: hypoxia response reporter cells, beta-lactamase ratio readout; series mostly up to 104 µM
How it was run: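 HRE-bla ME-180 cells in Opti-MEM with 0.5% dialyzed FBS, pre-plated 4-5 h, then compound titration for 17 h at 37 degrees Celsius. CCF4 loaded 2.5 h at room temperature; 460/530 nm ratio gave %Activity and AC50 for induction.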

[18] = qHTS assay for small molecule agonists of retinoid X receptor alpha signaling (AID 588544); conditions: HEK293T RXRa-UAS-bla, beta-lactamase reporter, 18 h; 530 nm emission
[19] = molecular target: Peroxisome proliferator-activated receptor alpha (Homo sapiens) (UniProt Q07869); experiment: qHTS assay for small molecule agonists of the peroxisome proliferator-activated receptor alpha (PPARalpha) signaling pathway (AID 651778); conditions: PathHunter PPARalpha complementation, chemiluminescence, 6 h; stronger effect = higher value
How it was run: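 Cells plated at 2,000/well and held overnight at 37 C, 5% CO2, then compound added by pin tool for 6 hr; after PathHunter detection reagent and 60 min at room temperature, chemiluminescence from enzyme complementation was read.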

[20] = qHTS assay for small molecule agonists of the antioxidant response element (ARE) signaling pathway measured by Nrf2-dependant transcriptional activity - cell viability counter screen (AID 720653; active = well fitted curve in the direction sought with a large enough effect in the repeat runs; an effect the other way counts as inactive or inconclusive); conditions: ARE-bla HepG2 viability, CellTiter-Glo ATP luminescence, 16 h; stronger effect = lower value
How it was run: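 ARE-bla HepG2 cells (2,000/well) rested 5 hrs at 37C/5% CO2, then exposed to compounds in DMSO for 16 hrs. Viability was read in the same wells as intracellular ATP by luminescence, 30 min at room temperature after reagent addition.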

Sequence of Peroxisome proliferator-activated receptor alpha (Homo sapiens) (Q07869 whole entry, looked up): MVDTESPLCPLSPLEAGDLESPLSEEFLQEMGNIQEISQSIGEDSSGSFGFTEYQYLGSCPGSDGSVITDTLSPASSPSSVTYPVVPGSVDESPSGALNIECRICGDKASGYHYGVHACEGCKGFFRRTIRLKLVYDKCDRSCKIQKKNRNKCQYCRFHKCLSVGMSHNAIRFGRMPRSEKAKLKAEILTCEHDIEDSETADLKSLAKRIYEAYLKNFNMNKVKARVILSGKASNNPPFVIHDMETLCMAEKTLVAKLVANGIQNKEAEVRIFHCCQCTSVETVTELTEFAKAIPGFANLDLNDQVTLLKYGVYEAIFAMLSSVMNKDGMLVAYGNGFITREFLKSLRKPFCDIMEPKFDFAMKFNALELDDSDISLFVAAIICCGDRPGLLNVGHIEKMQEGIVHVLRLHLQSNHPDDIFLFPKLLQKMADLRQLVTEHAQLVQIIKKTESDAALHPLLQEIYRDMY

Compound | Potency [1] | Potency [2] | Potency [3] | Potency [4] | Potency [5] | outcome [6] | outcome [7] | outcome [8] | outcome [9] | outcome [10] | outcome [11] | Potency [12] | Potency [13] | Potency [14] | Potency [15] | Potency [16] | Potency [17] | max response [18] | max response [19] | max response [20]
CCN(CC)N=O | > 92 µM (inactive) | > 92 µM (inactive) | > 92 µM (inactive) | > 92 µM (inactive) | > 92 µM (inactive) | inactive | inactive | inactive | inactive | inactive | inactive | inactive | inactive | inactive | inactive | inactive | inactive | -8.19% | 2.1% (inactive) | 2.46% (inactive)
CN(C)c1ccccc1 | > 92 µM (inactive) | > 92 µM (inactive) | > 92 µM (inactive) | > 92 µM (inactive) | > 92 µM (inactive) | inactive | inactive | inactive | inactive | inactive | inactive | inactive | inactive | inactive | inactive | inactive | inactive | -3.38% | -1.79% (inactive) | 12.1% (inactive)
c1ccc(OCC2CO2)cc1 (stereo not given) | > 92 µM (inactive) | > 92 µM (inactive) | > 92 µM (inactive) | > 92 µM (inactive) | > 92 µM (inactive) | inactive | inactive | inactive | inactive | inactive | inactive | inactive | inactive | inactive | inactive | inactive | inactive | 6.69% | -5.02% (inactive) | 0.104% (inactive)
Clc1cccc2ccccc12 | > 92 µM (inactive) | > 92 µM (inactive) | > 92 µM (inactive) | > 92 µM (inactive) | > 92 µM (inactive) | inactive | inactive | inactive | inactive | inactive | inactive | inactive | inactive | inactive | inactive | inactive | inactive | 0.056% | -0.995% (inactive) | 5.5% (inactive)
Cc1ccc(N)cc1N | > 92 µM (inactive) | > 92 µM (inactive) | > 92 µM (inactive) | > 92 µM (inactive) | > 92 µM (inactive) | inactive | inactive | inactive | inactive | inactive | inactive | inactive | inactive | inactive | inactive | inactive | inactive | -4.9% and 16.6% | 6.43% (inactive) and -0.158% (inactive) | 0.265% (inactive) and 5.03% (inactive)
Cl/C=C/Cl | > 92 µM (inactive) | > 92 µM (inactive) | > 92 µM (inactive) | > 92 µM (inactive) | > 92 µM (inactive) | inactive | inactive | inactive | inactive | inactive | inactive | inactive | inactive | inactive | inactive | inactive | inactive | 1.12% | -4.81% (inactive) | 1.77% (inactive)
Cc1ccc2c(C)cccc2c1 | > 92 µM (inactive) | > 92 µM (inactive) | > 92 µM (inactive) | > 92 µM (inactive) | > 92 µM (inactive) | inactive | inactive | inactive | inactive | inactive | inactive | inactive | inactive | inactive | inactive | inactive | inactive | -13.5% | 3.14% (inactive) | -2.91% (inactive)
CCCCC(=O)Cl | > 92 µM (inactive) | > 92 µM (inactive) | > 92 µM (inactive) | > 92 µM (inactive) | > 92 µM (inactive) | inactive | inactive | inactive | inactive | inactive | inactive | inactive | inactive | inactive | inactive | inactive | inactive | -18.9% | -8.92% (inactive) | 2.67% (inactive)
CCCCC#N | > 92 µM (inactive) | > 92 µM (inactive) | > 92 µM (inactive) | > 92 µM (inactive) | > 92 µM (inactive) | inactive | inactive | inactive | inactive | inactive | inactive | inactive | inactive | inactive | inactive | inactive | inactive | 2.48% | -3.73% (inactive) | -5.38% (inactive)
C=CC(=O)OCCN(C)C | > 92 µM (inactive) | > 92 µM (inactive) | > 92 µM (inactive) | > 92 µM (inactive) | > 92 µM (inactive) | inactive | inactive | inactive | inactive | inactive | inactive | inactive | inactive | inactive | inactive | inactive | inactive | -14.1% | 10.1% (inactive) | 5.35% (inactive)
CC1CC(=O)O1 (stereo not given) | > 92 µM (inactive) | > 92 µM (inactive) | > 92 µM (inactive) | > 92 µM (inactive) | > 92 µM (inactive) | inactive | inactive | inactive | inactive | inactive | inactive | inactive | inactive | inactive | inactive | inactive | inactive | -12.1% | -0.51% (inactive) | -3.76% (inactive)
